# From PubChem
# DENV2 CPE – protects cells from dengue virus 2 cytopathic effect; DENV2-infected cells, cytopathic effect rescue, plate reader; CPE inhibition, % at 9.99 µM; actives 1.7% (n = 350,000); in the data active = CPE inhibition above about 20%, passing the limit was not always enough; tested in BHK-21 cells
# GSIS activator – primary screen for activators of insulin secretion dependent on glucose, INS-1E cells, GLuc reporter luminescence; INS-1E GLuc reporter insulin secretion, 2-3 h; activation, % at 16.6 µM; actives 0.61% (n = 370,000); AID 743287;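 active = lowest replicate activation of at least 40%, so every replicate reaches that level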
# dFosB act – enhances mouse delta FosB homodimer DNA binding; P13346; purified delta FosB, TAMRA-CDK5 oligo fluorescence polarization; percent of positive-control signal above neutral wells; activation, % at 25 µM; actives 0.99% (n = 340,000);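 active = mean activation above about 17%, with every replicate also reaching it, limit read from the data, passing the limit was not always enough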
# RAD54 branch – inhibitors of human RAD54 branch migration; inhibition, % at 10.4 µM; RAD54 Holliday junction branch migration, FAM/BHQ fluorescence; Q92698; AID 602329; actives 0.14% (n = 360,000);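 active = mean normalized replicate activity at least 40 and at least half of replicates scoring 40 or more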;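 note: inhibitors cause a drop in the FAM fluorescence signal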
# AF4-AF9 inh – inhibitors of human MLL-AF4/AF9 interaction | P42568 | AlphaScreen, biotin-AF4 peptide binding to FLAG-AF9 | inhibition, % at 10 µM | actives 0.47% (n = 350,000);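 active = every replicate reaching a set inhibition limit, whatever the replicate mean, cut at about 25% in these data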
# RAD52 anneal inh – RAD52 (human) annealing inhibition; actives 0.46% (n = 360,000); recombinant RAD52 DNA annealing, FRET fluorescence; P43351; inhibition, % at 18.7 µM;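 active = every replicate showing at least 50% inhibition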
# Target sequence (P43351 whole entry, looked up): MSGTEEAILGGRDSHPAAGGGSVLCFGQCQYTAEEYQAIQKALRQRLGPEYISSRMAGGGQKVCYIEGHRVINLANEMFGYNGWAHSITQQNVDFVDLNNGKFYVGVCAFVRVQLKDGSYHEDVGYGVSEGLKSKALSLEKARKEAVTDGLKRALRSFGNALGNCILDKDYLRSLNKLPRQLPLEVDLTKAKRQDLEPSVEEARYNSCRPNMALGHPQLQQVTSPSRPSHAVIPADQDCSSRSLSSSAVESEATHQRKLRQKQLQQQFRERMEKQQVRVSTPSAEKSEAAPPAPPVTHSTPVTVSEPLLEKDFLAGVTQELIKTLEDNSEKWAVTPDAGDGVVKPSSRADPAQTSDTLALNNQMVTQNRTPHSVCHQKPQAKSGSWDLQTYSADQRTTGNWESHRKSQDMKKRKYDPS
# A number is an active result; n = inactive; u = inconclusive; x = no result shown. Compounds with a hit are over-represented: about 3.1% of the library has one in this group of screens.
SMILES,DENV2 CPE,GSIS activator,dFosB act,RAD54 branch,AF4-AF9 inh,RAD52 anneal inh
C[C@@H]1CN([C@@H](C)CO)C(=O)c2cccc(NS(=O)(=O)c3ccc(F)cc3)c2O[C@@H]1CN(C)S(=O)(=O)c1ccc(Cl)cc1,n,n,x,n,n,n
Cc1ccc(S(=O)(=O)N(C)C[C@H]2OCCCC[C@@H](C)Oc3ccc(NS(C)(=O)=O)cc3C(=O)N([C@@H](C)CO)C[C@@H]2C)cc1,n,n,x,n,n,n
COC(=O)[C@@H]1[C@@H](CO)[C@@H]2Cn3c(ccc(-c4ccccc4)c3=O)[C@@H]2N1CC1CCCCC1,33,n,x,n,n,x
Cc1c(C(=O)NCCCN2CCOCC2)sc2nc(-c3ccccc3)cn12,87.0,n,x,x,n,n
N#C[C@H]1[C@H](c2ccc(C#CC3CCCCC3)cc2)[C@@H](CO)N1C(=O)Cc1ccccn1,86.8,n,x,n,n,n
COc1cc2c(cc1OC)-c1c(OC)c(OC)cc3ccnc(c13)C2=O,u,n,n,88.2,n,n
COc1cc2sc3cc(NCCCN4CCOCC4)ccc3c(=O)c2cc1OC,n,n,n,n,n,80.7
CCn1cc(C(=O)O)c(=O)c2cc(F)c(N3CCN(C(=S)NC(=O)c4ccc(Br)cc4)CC3)cc21,n,n,n,n,n,n
C[C@H]1CCCCO[C@H](CN(C)S(=O)(=O)c2ccc(F)cc2)[C@@H](C)CN([C@@H](C)CO)C(=O)c2cc(NC(=O)c3ccccc3)ccc2O1,n,n,x,n,n,n
C[C@H]1CCCCO[C@@H](CN(C)C(=O)CCC(F)(F)F)[C@@H](C)CN([C@@H](C)CO)C(=O)c2cc(NS(=O)(=O)c3ccccc3)ccc2O1,u,n,x,n,n,n
CCCC#Cc1cnc2c(c1)C(=O)N([C@H](C)CO)C[C@H](C)[C@H](CN(C)Cc1ccc3c(c1)OCO3)O2,x,n,x,x,x,x
Cc1ccc(-c2cc(C(=O)NC3=NCCS3)c3ccccc3n2)cc1C,x,n,n,n,x,x
Fc1cccc(-c2ccc(C3[C@H]4CNC[C@@H]3N4Cc3ccccc3F)cc2)c1 (stereo partly drawn),n,n,x,x,n,59.7
NNC(=O)c1ccc(-c2ccccc2F)cc1,27.3,x,n,x,n,n
C[C@H](CO)N1C[C@H](C)[C@H](CN(C)C(=O)c2ccccc2)OCCCC[C@H](C)Oc2ccc(NC(=O)Nc3ccc(C(F)(F)F)cc3)cc2C1=O,58.5,n,x,n,n,n
Cc1cccc(Nc2nc(N)c([N+](=O)[O-])c(NCCO)n2)c1,n,n,n,x,n,n
C[C@H]1CN([C@@H](C)CO)C(=O)Cc2cc(NC(=O)Cn3cnnn3)ccc2O[C@H]1CN(C)S(=O)(=O)c1ccc(Cl)cc1,n,n,x,n,n,n
COC(=O)C1=C(C)N(Cc2ccc(C(F)(F)F)cc2)C(=NCC2CC2)NC1c1ccccc1 (stereo not drawn),n,60,x,x,n,n
COc1cccc(C#Cc2ccc3c(c2)O[C@@H](CN(C)C)[C@@H](C)CN([C@H](C)CO)S3(=O)=O)c1,u,n,x,n,n,n
COc1ccc2c(c1)N(C)/C(=C/c1cccc[n+]1C)S2,n,n,n,51,n,n
C[C@H](CO)N1C[C@H](C)[C@@H](CN(C)Cc2ccc(C(=O)O)cc2)Oc2c(NC(=O)NC3CCCCC3)cccc2C1=O,n,n,x,n,n,n
Cc1ccc(-c2nc3ccccc3n2C(C(=O)NC(C)(C)C)C2CC2)cc1 (stereo not drawn),31.1,n,x,x,n,n
COc1ccc(NC(=O)N(C)C[C@@H]2Oc3ccc(NS(=O)(=O)c4c(C)noc4C)cc3C(=O)N([C@H](C)CO)C[C@@H]2C)cc1,90,n,x,n,n,n
O=C(COC(=O)c1cccnc1Cl)NCc1ccc2c(c1)OCO2,x,n,n,x,x,x
COc1cccc(/C=C2\SC(=S)N(CCCC(=O)N3CCCCC3)C2=O)c1,27.5,n,n,n,n,n
SMILES,DENV2 CPE,GSIS activator,dFosB act,RAD54 branch,AF4-AF9 inh,RAD52 anneal inh
O=C(NC1CCCC1)C(C1CC1)n1c(C2CCCC2)nc2ccccc21 (stereo not drawn),50.6,n,x,x,n,n
O=C(Nc1ccc(Cl)cc1)N[C@@H]1CC[C@@H](CCn2cc(Cc3ccccc3)nn2)O[C@@H]1CO,n,n,x,n,n,n
C[C@H]1CN([C@@H](C)CO)C(=O)c2cc(NC(=O)C3CC3)ccc2O[C@H]1CN(C)Cc1ccc(C(F)(F)F)cc1,26.6,n,x,n,n,n
C(=NN=C(NN=Cc1cccs1)NN=Cc1cccs1)c1cccs1,n,n,21.1,n,n,n
CO[C@H]1CN(C)C(=O)c2ccc(NC(=O)Nc3c(C)noc3C)cc2OC[C@H](C)N(C)C[C@@H]1C,n,n,x,x,n,n
COc1ccc(NC(=O)c2sc3nc(N4CCOCC4)c4c(c3c2N)CC(C)(C)OC4)cc1,n,n,n,n,n,n
CCOc1ccc(OCC(=O)Nc2ccc(N3CCCCC3)cc2)cc1,n,n,n,n,n,n
O=C(Nc1ccc(Cl)cc1)Nc1nc(-c2ccccc2O)cs1,n,n,n,n,n,n
CCN1C(=O)/C(=C\C=C\c2ccccc2[N+](=O)[O-])SC1=S,n,n,n,x,n,n
CCCC1CCC(C(=O)Nn2c(C)nc3ccccc3c2=O)CC1 (stereo not drawn),n,n,n,n,n,n
COCC(=O)N1CC2(C1)[C@H](c1ccc(-c3cccc(C)c3)cc1)[C@H](CO)N2C(=O)C1CC1,48.9,n,x,x,n,n
CS(=O)(=O)N1CCc2cc(C(=O)N3CCN(c4ccccc4)CC3)ccc21,23.1,n,n,n,n,n
C[C@H](CO)N1C[C@H](C)[C@H](CN(C)S(=O)(=O)c2ccccc2)Oc2ccc(NC(=O)CCCCCC(=O)Nc3ccccc3N)cc2C1=O,n,n,x,x,n,n
Cc1ccc([C@@H]2[C@@H]3C(=O)N(C)C(=O)[C@@H]3[C@]3(C)C(=O)N(Cc4ccccc4)CC(=O)N23)o1,n,x,n,n,n,n
CC(Sc1nc(-c2ccccc2)cc(C(F)(F)F)n1)C(=O)N1CCCC1 (stereo not drawn),n,x,n,n,49,n
CCOC(=O)c1sc2nc(-c3ccccc3)ccc2c1N,x,75.7,n,x,x,x
CCN1/C(=C/c2ccc3cc(C)ccc3[n+]2CC)Sc2cc(C)ccc21,n,n,n,n,n,n
O=C(COc1ccc(Br)cc1)Nc1ccc(NC(=O)c2ccccc2)cc1,n,n,25,n,n,n
N#Cc1cccc(-c2ccc(C3[C@@H]4CN(C(=O)Nc5ccc6c(c5)OCO6)C[C@H]3N4)cc2)c1 (stereo partly drawn),n,n,x,x,n,55
COc1ccc(NC(=O)Nc2cccc3c2O[C@H](CN(C)Cc2ccc(Oc4ccccc4)cc2)[C@H](C)CN([C@@H](C)CO)C3=O)cc1,n,n,x,n,n,n
COc1ccc(S(=O)(=O)N[C@H]2C=C[C@@H](CC(=O)NCc3ccccc3F)O[C@H]2CO)cc1,n,n,x,n,n,n
C[C@@H]1CN([C@@H](C)CO)C(=O)Cc2cc(NC(=O)CCCCCC(=O)Nc3ccccc3N)ccc2O[C@H]1CN(C)CC1CC1,21,n,x,x,n,n
Cc1ccc(NC(=O)c2nc[nH]c2C(=O)N[C@@H](C)C(=O)OC(C)(C)C)cc1,98,n,n,n,n,n
COc1ccccc1-c1ccc([C@H]2[C@H]3CN(C(=O)c4ccncc4)CCCCN3[C@H]2CO)cc1,22,n,x,n,n,n
